PvdQ acylase – P. aeruginosa PvdQ acylase inhibitors, primary screen, biochemical, fluorescence, plate reader and imaging, single point; PvdQ acylase [Pseudomonas aeruginosa LESB58]; purified PvdQ acylase; inhibition, % at 10 µM; 340,000 compounds, 0.063% hits; AID 488965, 2010; in the data active = inhibition above about 30%, passing the limit was not always enough
HTR5A ag – HTR5A agonists in luminescence cell assay, primary screen, counter-screen for OPRM1-OPRD1 heterodimer agonist project, full-deck HTS. cell-based. activation, % at 9.3 µM. 340,000 compounds, 0.61% hits. AID 504692, 2011; in the data active = activation mostly above about 9.5%, no sharp cut-off; inactive = mostly below about 7.6%
Target sequence (P47898 whole entry, looked up): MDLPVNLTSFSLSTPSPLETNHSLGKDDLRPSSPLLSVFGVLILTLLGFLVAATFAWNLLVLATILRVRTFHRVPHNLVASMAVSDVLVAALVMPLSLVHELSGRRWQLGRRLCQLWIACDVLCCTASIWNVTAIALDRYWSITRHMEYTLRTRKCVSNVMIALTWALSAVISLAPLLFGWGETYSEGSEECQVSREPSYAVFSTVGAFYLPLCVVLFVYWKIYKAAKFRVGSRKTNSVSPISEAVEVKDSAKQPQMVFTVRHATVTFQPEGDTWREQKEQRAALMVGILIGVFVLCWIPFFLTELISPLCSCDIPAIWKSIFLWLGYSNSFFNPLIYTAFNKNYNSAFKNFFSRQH
CR mimetic SO – reduction of superoxide in aged yeast, primary screen, HTS; S. cerevisiae aged cells, superoxide DHE fluorescence; stronger effect = lower value; superoxide response (% of plate mean), % at 10 µM; 330,000 compounds, 0.18% hits; AID 2690, 2010;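 active = superoxide response under a set limit, about three screen SD below normal, cut at about 65% in these data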;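 note: yeast aged for seven days with compound at 30 °C before DHE staining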
OPRM1-OPRD1 inv – inverse agonists of MOR-DOR heterodimerization, primary screen, cell-based, luminescence. AID 504357, 2011. cell-based MOR-DOR heterodimer luminescence, inverse agonism. 340,000 compounds, 0.21% hits. inhibition, % at 9.3 µM. Mu-type opioid receptor (Homo sapiens) + Delta-type opioid receptor (Homo sapiens), …; in the data active = inhibition above about 22%, passing the limit was not always enough
HTR5A inv ag – HTR5A inverse agonists in luminescence cell assay, primary screen, counter-screen for OPRM1-OPRD1 heterodimer inverse agonist project, full-deck HTS. 5-hydroxytryptamine receptor 5A (Homo sapiens), P47898. 340,000 compounds, 0.083% hits. HTR5A cell line, inverse agonism. AID 504634, 2011. inhibition, % at 9.3 µM; in the data active = inhibition mostly above about 23%, no sharp cut-off; inactive = mostly below about 18%
MOR-DOR ag – agonists of OPRM1-OPRD1 heterodimerization, primary screen, cell-based, luminescence | Mu-type opioid receptor (Homo sapiens) + Delta-type opioid receptor (Homo sapiens), … | cells | activation, % at 9.3 µM | 340,000 compounds, 0.3% hits | AID 504326, 2011; in the data active = activation above about 18%
Superoxide pick – superoxide lowering in aged yeast cells, confirmation, cherry picked compounds; S. cerevisiae aging, superoxide DHE fluorescence; stronger effect = lower value; 850 compounds, 1% hits; shares compounds with CR mimetic SO; superoxide response (% of plate), % at 10 µM;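 active = superoxide signal below 65% of the plate average of sample wells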;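 note: cells aged with compound for 7 days at 30 degrees C before staining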
DHE fluor count – DHE quenching or ROS scavenging interference in aged yeast, artefact control for yeast caloric restriction mimetic project, S. cerevisiae BY4741, flow cytometry. shares compounds with CR mimetic SO. DHE fluorescence; stronger effect = lower value. fluorescence response, % at 10 µM. 850 tested, under 10 active;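 active = fluorescence response below 15%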;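 note: lower means stronger quenching of DHE signal or ROS scavenging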
Of the large screens only hits and unclear results are named; the others gave an inactive call (follow-up assays come after a bar, where shown). Only some compounds are listed: those with a hit (about 1.3% of all), similar ones and a draw of the others.

O=S(=O)(Nc1ncccn1)c1ccc(NC(=S)Nc2ccccc2Cl)cc1	none
COc1ccc(CC(=S)NCCc2ccccc2)cc1	none
CCOC(=O)NC(=O)/C(C#N)=N\Nc1ccc(Cl)cc1	none | Superoxide pick inactive | DHE fluor count inactive
O=S(=O)(c1cc(O)ccc1O)c1cccc2c(S(=O)(=O)c3cc(O)ccc3O)cccc12	none
Cc1cc(OCC(=O)N(Cc2ccco2)c2c(N)n(Cc3ccccc3)c(=O)[nH]c2=O)ccc1Cl	none
CC(C)(C)NC(=O)C(c1ccc(O)cc1)N(C(=O)CCC(=O)Nc1ccccn1)c1ccc(F)cc1 (stereo unspecified)	none
Cc1ccc(S(=O)(=O)N(C)c2ccc(N)cc2)cc1	none | Superoxide pick inactive | DHE fluor count inactive
O=C(c1ccccc1)N1CCN(c2ccc(Cl)cc2)CC1	none | Superoxide pick inactive | DHE fluor count inactive
Cc1cc(=O)n(C(C)c2ccccc2)n1C(C)c1ccccc1 (stereo unspecified)	none (no result: CR mimetic SO)
Cc1[nH][nH]c(=O)c1C(c1ccc(O)c(Br)c1)c1c(C)[nH][nH]c1=O	CR mimetic SO 56 | Superoxide pick inactive | DHE fluor count inactive
CC(C)(C)c1ccc(-n2ncc3c2CCCC3NC(=O)c2csnn2)cc1 (stereo unspecified)	CR mimetic SO 58 | Superoxide pick inactive | DHE fluor count inactive
CCc1nc(NC(C)(C)C)c2cnn(-c3ccccc3)c2n1	none | Superoxide pick inactive | DHE fluor count inactive
Cc1ccsc1C(=O)N1CCN(C(=O)c2ccco2)CC1	none
COc1ccc(NC(=O)N2CCc3ccccc3C2)cc1	CR mimetic SO 52 | Superoxide pick inactive | DHE fluor count inactive
CCOC(=O)N1C(=O)NC(=O)C1c1ccc(Cl)cc1 (stereo unspecified)	none (no result: CR mimetic SO)
CCN(CC)S(=O)(=O)c1cc(OC)c(Cl)cc1Cl	CR mimetic SO 58 | Superoxide pick inactive | DHE fluor count inactive
Cc1ccc(Nc2cc(-c3ccccc3)nc3ncnn23)cc1	none
Cc1ccc(C(=O)O/N=C2\CCCc3ccccc32)cc1	none
CCN(CC)c1ccc(/C=C/c2cc(-c3ccccc3)c3ccccc3n2)cc1	CR mimetic SO 55 | Superoxide pick inactive | DHE fluor count inactive
O=C(NCCc1ccccc1)C(c1cccs1)N(C(=O)c1csnn1)C1CC1 (stereo unspecified)	none
CCc1c(C)nc2cc(-c3ccccc3)[nH]n2c1=O	none | Superoxide pick inactive | DHE fluor count inactive
O=C(NCc1ccc(Cl)cc1)C1CCCN(c2cnccn2)C1 (stereo unspecified)	CR mimetic SO 65 | Superoxide pick inactive | DHE fluor count inactive
N#CCCN(Cc1ccccc1)C(=S)NC(=O)c1ccccc1	CR mimetic SO 57 | Superoxide pick inactive | DHE fluor count inactive
CC(C)N(C(=O)CSc1nnc(C2CC2)n1C1CC1)c1ccccc1	none (no result: CR mimetic SO)
O=C1c2cccnc2C(=O)N1CO	none
COc1ccc(-c2c(-c3cc(OC)cc(OC)c3)n(C)c3ccc(-c4ccc(SC)cc4)cc23)cc1	CR mimetic SO 65 | Superoxide pick inactive | DHE fluor count inactive
CCN(CC)CCn1c(O)c(N=O)c2ccccc21	none
CCCCNc1ncnc2c1cnn2-c1ccccc1	none | Superoxide pick inactive | DHE fluor count inactive
Cc1ccc(F)cc1NC(=O)CN1CCN(c2ccccn2)CC1	none | Superoxide pick inactive | DHE fluor count inactive
Cc1noc(NS(=O)(=O)c2ccc(N/C=C/C(=O)c3ccc4c(c3)OCO4)cc2)c1C	CR mimetic SO 65 | Superoxide pick inactive | DHE fluor count inactive
Cc1ccc(C)c(NC(=O)CN(C)C(=O)c2oc3c(Cl)cccc3c2C)c1	CR mimetic SO 65 | Superoxide pick inactive | DHE fluor count inactive
Cn1c2ccccc2c(=O)c2c(=O)n(C3CCCCC3)c(-c3cccs3)nc21	CR mimetic SO 65 | Superoxide pick inactive | DHE fluor count inactive
O=C(NC1=NCCS1)c1ccc(F)c(S(=O)(=O)N2CCOCC2)c1	none
O=C(CN1CCN(c2ccccn2)CC1)Nc1ccccc1F	none
COc1ccc(-c2nc3c4c(ncn3n2)-c2ccccc2CC42CCCC2)cc1	CR mimetic SO 64 | Superoxide pick inactive | DHE fluor count inactive
C=CCOn1c(=O)c(-c2cccs2)[n+]([O-])c2ccccc21	CR mimetic SO 62 | Superoxide pick inactive | DHE fluor count inactive
CCN(CC)S(=O)(=O)c1cccc(C(=O)NCC2(N3CCOCC3)CCCCC2)c1	none (no result: CR mimetic SO)
CCOC(=O)c1csc(NC(=O)C2=COCCO2)n1	none
C#CCSc1nnc(-c2ccc(O)cc2)o1	none | Superoxide pick inactive | DHE fluor count inactive
Cc1nn(-c2nnc(NCc3ccccc3)nn2)c(C)c1Br	CR mimetic SO 63 | Superoxide pick inactive | DHE fluor count inactive
CCOc1ccc(N/N=C(/C#N)C(N)=O)cc1	CR mimetic SO 46 | Superoxide pick inactive | DHE fluor count inactive
CN(C)S(=O)(=O)c1ccc(N2CCCC2)c(C(=O)NCC2CCCO2)c1 (stereo unspecified)	none
Cc1ccc(C2N(C)c3ccccc3-c3nc4ccccc4n32)o1 (stereo unspecified)	none
Cc1ccc(C(=O)N2CCN(c3ccccc3)CC2)cc1C	none | Superoxide pick inactive | DHE fluor count inactive
COC(=O)c1cccc(S(=O)(=O)N2CCCC2)c1	none | Superoxide pick inactive | DHE fluor count inactive
O=C(Cc1ccc(Cl)cc1)N1CCC2(CC1)NCCc1[nH]cnc12	CR mimetic SO 64 | Superoxide pick inactive | DHE fluor count inactive
CCc1ccc(C(=O)C(C)OC(=O)CNS(=O)(=O)c2ccc(C)cc2)cc1 (stereo unspecified)	none
COc1ccc(C(=O)Nc2cccc(C(=O)Nc3cc(C)ccn3)c2)cc1	none (no result: CR mimetic SO)
COc1ccc(OC)c2c1sc(=NC(=O)c1ccco1)n2C	none
C#CCSc1nnc(-c2ccc(C)cc2)o1	none | Superoxide pick inactive | DHE fluor count inactive
Cc1ccc(S(=O)(=O)N2CCN=C2SCc2ccccc2)cc1	CR mimetic SO 63 | Superoxide pick inactive | DHE fluor count inactive
NNC(=O)c1ccc(Cn2cc(Cl)cn2)cc1	none
O=C(CN(Cc1ccc(F)cc1)C(=O)CCC(=O)Nc1nccs1)NCC1CCCO1 (stereo unspecified)	none
